# Experimental data as given in PubChem BioAssay (NCI).
# About 79,000 compounds went through this panel and 15% of them were active in at least one assay; those are over-represented in the sample as a whole. Active and inactive are the calls of the source. No stated cut-off is given here; in the data, active means growth inhibition above about 70%; inactive means the rest.
# Experiment: NCI Yeast Anticancer Drug Screen. Data for the sgs1 mgt1 strain (AID 161);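 further: 0% = growth of cultures given vehicle only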
# Settings: S. cerevisiae sgs1 mgt1 strain, at 50.0 µM, stronger effect = higher value
# In short: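 Mutant yeast exposed to compound; growth scored against vehicle-only wells.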
row,SMILES,growth inhibition
1,CCc1cc2c(ccc3ccccc32)c2c1CCC2,-1.8% (inactive)
2,CCCCN(CCCC)CC(O)c1cc(-c2cc(C(O)CN(CCCC)CCCC)c3ccccc3n2)nc2ccccc12 (stereo not given),46.1% (inactive)
3,N#Cc1[nH]nc2nc[nH]c(=O)c12,-10.8% (inactive)
4,CC(=O)CC(=O)NCCCN1CCCCCC1,-9.45% (inactive)
5,O=C(NNC(=O)OCc1ccccc1)OCc1ccccc1,1.3% (inactive)
6,CC1(C(=O)N2c3ccccc3C=CC2C#N)CC2C=CC1C2 (stereo not given),1.9% (inactive)
7,COC(=O)C1C2C=CC(C2)C1C(=O)OC (stereo not given),-10.8% (inactive)
8,COC(=O)CCCCCCCCC(C)C(C)=O (stereo not given),-16.4% (inactive)
9,Clc1c(Cl)c(Cl)c(CSCc2c(Cl)c(Cl)c(Cl)c(Cl)c2Cl)c(Cl)c1Cl,-12.2% (inactive)
10,Fc1ccc(-c2nnc(-c3ccc4ccccc4c3)o2)cc1,21.4% (inactive)
11,CC1CCC2(OC1)OC1CC3C4CCC5CC(O)CCC5(C)C4CC(=O)OC3(C)C1C2C (stereo not given),-14.8% (inactive)
12,C=C(/C=C/CCCC)NC(=O)OCc1ccccc1,8% (inactive)
13,CC(NC(=O)C(N)CC(=O)O)NC(=O)C1CCC1 (stereo not given),-19.2% (inactive)
14,CCOC(=O)c1c(Br)c(-c2ccc([N+](=O)[O-])cc2)c(Br)n1C,-0.15% (inactive)
15,O=C(O)c1ccccn1,33.8% (inactive)
16,CC(=O)/C(=N/O)C(C)C,6.35% (inactive)
17,O=C([O-])[C+](C=Cc1cccc2ccccc12)C(=O)O,8.35% (inactive)
18,Cc1ccc(OC(=O)c2ccc([N+](=O)[O-])cc2)cc1C(C)C,-11.7% (inactive)
19,Cc1nc(N)c(N=O)c(=O)[nH]1,14.2% (inactive)
20,CC(=O)C1(SCCO)CCC2C3CCC4=CC(=O)CCC4(C)C3CCC21C (stereo not given),97% (active)

row,SMILES,growth inhibition
1,COc1csn[n+]1-c1ccc(C)cc1,9.45% (inactive)
2,CCN(CC)C(=O)c1ccccc1,-10.3% (inactive)
3,CC(=O)N[C@@H]1CCC[C@H](NC(C)=O)C1,-12.7% (inactive)
4,C[CH2][Ge]([CH2]C)([CH2]C)[O]C(=O)CCC(=O)[O][Ge]([CH2]C)([CH2]C)[CH2]C,-3.7% (inactive)
5,COc1cc(S(=O)(=O)O)ccc1N=N/C(=N\Nc1ccc(S(=O)(=O)O)cc1OC)C(N)=O,8.9% (inactive)
6,OCc1ccc(F)cc1,-7.5% (inactive)
7,O=c1[nH]c2cc(Cl)c(Cl)cc2c2ccc(Cl)cc12,-0.35% (inactive)
8,NC(=S)n1nc(-c2ccccc2)c(N=Nc2cccc([N+](=O)[O-])c2)c1-c1ccccc1,31.1% (inactive)
9,CC(C)=CCC/C(C)=C/C=O,5.1% (inactive)
10,CC1(C)OC(=O)C=C([O-])O1.CC1(C)OC(=O)C=C([O-])O1.O=c1c(O)c(-c2ccc([O-])cc2[O-])oc2cc(O)cc(O)c12.[Ti+4],-29.4% (inactive)
11,O=C1C(=O)N(C23CC4CC(CC(C4)C2)C3)C(=S)N1c1ccccc1,-44.2% (inactive)
12,CCOC(=O)N1C=Cc2c(c3ccccc3n2C)N1C(=O)OCC,2.15% (inactive)
13,O=C(O)c1ccc(C(=O)c2ccc(C(=O)c3ccc(C(=O)O)cc3)cc2)cc1,3.65% (inactive)
14,O=C(O)c1ccc[n+](Cc2ccccc2)c1,-5.15% (inactive)
15,C=CCOC(=O)CCC(C#N)(C#N)CCC(=O)OCC=C,-0.4% (inactive)
16,Cc1ccc(S(=O)(=O)Cc2c(C)cc(C)cc2C)cc1,-2.25% (inactive)
17,NC(=S)N/N=C1\CCCCC1C(O)(C(F)(F)Cl)C(F)(F)Cl (stereo not given),-19.1% (inactive)
18,CCCCCC1CCN(C(=O)c2ccc(N)cc2)CC1,44.8% (inactive)
19,Cn1c(N)c(N=Cc2ccc(Cl)cc2)c(=O)n(C)c1=O,-5.5% (inactive)
20,O=C1C=CC(=Nc2ccc(OC(=O)c3ccccc3)cc2)C=C1,1.45% (inactive)

# Experiment: NCI Yeast Anticancer Drug Screen. Data for the cln2 rad14 strain (AID 165);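 further: 0% = growth equal to vehicle treated cultures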
# Settings: S. cerevisiae cln2 rad14 strain, at 50.0 µM, stronger effect = higher value
# In short: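 Test compounds were added to cln2 rad14 yeast cultures; inhibition of growth was then determined by comparison with vehicle treatment.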
row,SMILES,growth inhibition
1,CCc1cc2c(ccc3ccccc32)c2c1CCC2,-17.1% (inactive)
2,CCCCN(CCCC)CC(O)c1cc(-c2cc(C(O)CN(CCCC)CCCC)c3ccccc3n2)nc2ccccc12 (stereo not given),-6.85% (inactive)
3,N#Cc1[nH]nc2nc[nH]c(=O)c12,-9.95% (inactive)
4,CC(=O)CC(=O)NCCCN1CCCCCC1,-1.05% (inactive)
5,O=C(NNC(=O)OCc1ccccc1)OCc1ccccc1,-34.2% (inactive)
6,CC1(C(=O)N2c3ccccc3C=CC2C#N)CC2C=CC1C2 (stereo not given),7.6% (inactive)
7,COC(=O)C1C2C=CC(C2)C1C(=O)OC (stereo not given),-27.9% (inactive)
8,COC(=O)CCCCCCCCC(C)C(C)=O (stereo not given),-12.5% (inactive)
9,Clc1c(Cl)c(Cl)c(CSCc2c(Cl)c(Cl)c(Cl)c(Cl)c2Cl)c(Cl)c1Cl,-31.9% (inactive)
10,Fc1ccc(-c2nnc(-c3ccc4ccccc4c3)o2)cc1,12.2% (inactive)
11,CC1CCC2(OC1)OC1CC3C4CCC5CC(O)CCC5(C)C4CC(=O)OC3(C)C1C2C (stereo not given),-7.35% (inactive)
12,C=C(/C=C/CCCC)NC(=O)OCc1ccccc1,-39.5% (inactive)
13,CC(NC(=O)C(N)CC(=O)O)NC(=O)C1CCC1 (stereo not given),24.6% (inactive)
14,CCOC(=O)c1c(Br)c(-c2ccc([N+](=O)[O-])cc2)c(Br)n1C,-0.15% (inactive)
15,O=C(O)c1ccccn1,-6.1% (inactive)
16,CC(=O)/C(=N/O)C(C)C,-0.35% (inactive)
17,O=C([O-])[C+](C=Cc1cccc2ccccc12)C(=O)O,5.35% (inactive)
18,Cc1ccc(OC(=O)c2ccc([N+](=O)[O-])cc2)cc1C(C)C,-6.45% (inactive)
19,Cc1nc(N)c(N=O)c(=O)[nH]1,9.5% (inactive)
20,CC(=O)C1(SCCO)CCC2C3CCC4=CC(=O)CCC4(C)C3CCC21C (stereo not given),-3.35% (inactive)

row,SMILES,growth inhibition
1,COc1csn[n+]1-c1ccc(C)cc1,7.5% (inactive)
2,CCN(CC)C(=O)c1ccccc1,-2.65% (inactive)
3,CC(=O)N[C@@H]1CCC[C@H](NC(C)=O)C1,-17.1% (inactive)
4,C[CH2][Ge]([CH2]C)([CH2]C)[O]C(=O)CCC(=O)[O][Ge]([CH2]C)([CH2]C)[CH2]C,-66.7% (inactive)
5,COc1cc(S(=O)(=O)O)ccc1N=N/C(=N\Nc1ccc(S(=O)(=O)O)cc1OC)C(N)=O,18.6% (inactive)
6,OCc1ccc(F)cc1,3.25% (inactive)
7,O=c1[nH]c2cc(Cl)c(Cl)cc2c2ccc(Cl)cc12,-38% (inactive)
8,NC(=S)n1nc(-c2ccccc2)c(N=Nc2cccc([N+](=O)[O-])c2)c1-c1ccccc1,19.6% (inactive)
9,CC(C)=CCC/C(C)=C/C=O,9.6% (inactive)
10,CC1(C)OC(=O)C=C([O-])O1.CC1(C)OC(=O)C=C([O-])O1.O=c1c(O)c(-c2ccc([O-])cc2[O-])oc2cc(O)cc(O)c12.[Ti+4],-7.85% (inactive)
11,O=C1C(=O)N(C23CC4CC(CC(C4)C2)C3)C(=S)N1c1ccccc1,-26% (inactive)
12,CCOC(=O)N1C=Cc2c(c3ccccc3n2C)N1C(=O)OCC,-6.3% (inactive)
13,O=C(O)c1ccc(C(=O)c2ccc(C(=O)c3ccc(C(=O)O)cc3)cc2)cc1,-52% (inactive)
14,O=C(O)c1ccc[n+](Cc2ccccc2)c1,-8.2% (inactive)
15,C=CCOC(=O)CCC(C#N)(C#N)CCC(=O)OCC=C,-25.8% (inactive)
16,Cc1ccc(S(=O)(=O)Cc2c(C)cc(C)cc2C)cc1,-30.9% (inactive)
17,NC(=S)N/N=C1\CCCCC1C(O)(C(F)(F)Cl)C(F)(F)Cl (stereo not given),-8.9% (inactive)
18,CCCCCC1CCN(C(=O)c2ccc(N)cc2)CC1,49% (inactive)
19,Cn1c(N)c(N=Cc2ccc(Cl)cc2)c(=O)n(C)c1=O,-16.5% (inactive)
20,O=C1C=CC(=Nc2ccc(OC(=O)c3ccccc3)cc2)C=C1,-35% (inactive)
